An excerpt weighted towards active compounds, which were near 31% of everything screened.
CYP2C19 inh – blocks human cytochrome P450 2C19; P33261; CYP2C19 Supersomes, luciferin-H EGE luminescence, 30 min; inhibition, % at 5 µM; 21% of 96,000 active; AID 778;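 active = CYP2C19 inhibition above a set limit at 5 µM in the primary screen, cut at about 50% in these data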;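 also: plate controls were negative control wells for no effect and 2.5 mM tranylcypromine positive control for full effect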
Target sequence (P33261 whole entry, looked up): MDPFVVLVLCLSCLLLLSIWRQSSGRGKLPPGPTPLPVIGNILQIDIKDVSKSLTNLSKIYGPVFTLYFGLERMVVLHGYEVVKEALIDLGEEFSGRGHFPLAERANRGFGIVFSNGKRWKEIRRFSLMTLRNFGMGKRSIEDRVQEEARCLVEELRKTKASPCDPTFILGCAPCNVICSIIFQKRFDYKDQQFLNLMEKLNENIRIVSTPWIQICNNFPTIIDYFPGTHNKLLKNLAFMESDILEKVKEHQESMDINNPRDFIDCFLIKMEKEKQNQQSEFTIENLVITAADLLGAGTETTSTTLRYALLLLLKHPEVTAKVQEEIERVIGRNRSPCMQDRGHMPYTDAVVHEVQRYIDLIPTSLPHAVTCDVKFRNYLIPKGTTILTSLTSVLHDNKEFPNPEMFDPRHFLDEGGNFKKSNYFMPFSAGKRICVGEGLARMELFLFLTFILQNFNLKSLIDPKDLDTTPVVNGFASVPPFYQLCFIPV
CYP2C19 activ – increases human CYP2C19 enzyme activity; recombinant CYP2C19, luciferin-H EGE luminescence; stronger effect = higher value; 0 = fully inhibited enzyme, 1 = untreated enzyme; activation factor at 5 µM; 96,000 tested, under 10 active; P33261;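 active = activation factor of at least 2 at 5 µM in the primary screen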;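 also: 0 = wells with 2.5 mM tranylcypromine and 1 = vehicle-only wells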
CYP2C9 inhib – blocks human cytochrome P450 2C9 | CYP2C9 Supersomes, luciferin-H conversion, luminescence | 20% of 96,000 active | inhibition, % at 5 µM | P11712;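 active = blocking of liver enzyme CYP2C9 beyond about 50% at 5 µM, limit read from the data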
CYP2C9 activ – increases human cytochrome P450 2C9 activity. P11712. recombinant CYP2C9, luciferin-H conversion, luminescence; stronger effect = higher value; factor 1 = untreated enzyme, 0 = blocked. activation factor at 5 µM. 1.4% of 96,000 active. AID 1024;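 active = activation factor of 2 or more for CYP2C9 at a 5 µM dose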;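 also: 0 = sulfaphenazole-blocked wells and 1 = vehicle-only wells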
* = called active by the depositor.

SMILES | CYP2C19 inh | CYP2C19 activ | CYP2C9 inhib | CYP2C9 activ
O=C(Nn1cnnc1)c1ccccc1CCc1ccccc1 | 20 | 0.8 | 36 | 0.6
CCOC(=O)CSc1nc(Nc2ccc3c(c2)OCO3)c2ccccc2n1 | 86* | 0.1 | 98* | 0
Cc1cc(C)n2ncc(C(=O)NCc3ccccc3)c2n1 | 17 | 0.8 | -2 | 1
NC(=O)c1ccc([N+](=O)[O-])cc1SCc1ccccc1 | 29 | 0.7 | 24 | 0.8
CC(C)(C)CC(=O)NC(=S)Nc1ccccc1C(F)(F)F | 41 | 0.6 | 52* | 0.5
COc1ccc(S(=O)(=O)N2CCN(C(=O)CCC3CCCC3)CC2)cc1 | 55* | 0.5 | 41 | 0.6
CCOCCCN(C(=O)c1ccco1)C(C(=O)NC1CCCC1)c1cccc(OC)c1OC (stereo not drawn) | 28 | 0.7 | 37 | 0.6
CC1CCN(C(=O)CCNS(=O)(=O)c2ccccc2)CC1 | 54* | 0.5 | 13 | 0.9
CCN1CCN(CC(=O)Nc2ccc(Cl)c(Cl)c2)C(=O)C1=O | -7 | 1.1 | 11 | 0.9
COc1ccc(-c2nnc3n2C(C)(C)Cc2cc(OC)c(OC)cc2-3)cc1 | 13 | 0.9 | -63 | 1.6
CCOC(=O)N1CCN(C(=O)c2cccn3c(=O)c4cc(Cl)ccc4nc23)CC1 | 27 | 0.7 | 40 | 0.6
CCNc1nc(NCC)n2c(SCc3ccc(F)cc3)nnc2n1 | 96* | 0 | 3 | 1
CCCCn1c(SCC(=O)Nc2cccc(C)n2)nnc1-c1ccco1 | 87* | 0.1 | 96* | 0
CC(=O)N1CCN(CCN=CC2=C(O)CC(c3cccs3)CC2=O)CC1 (stereo not drawn) | -4 | 1 | -15 | 1.2
COc1cccc(C(=O)Oc2cc(N)n(S(=O)(=O)c3ccc(C)cc3)n2)c1OC | 9 | 0.9 | 76* | 0.2
O=C(CCN1CCc2ccccc21)c1ccc2c(c1)OCCO2 | 84* | 0.2 | 8 | 0.9
COc1ccc(CNC(=O)CN2CCC(C(=O)c3ccc(OC)cc3)CC2)cc1 | 63* | 0.4 | 70* | 0.3
CCOC(=O)COc1ccccc1-c1ccno1 | 39 | 0.6 | 11 | 0.9
COc1ccc2c(c1)c1nnc(SC)nc1n2C | 3 | 1 | 22 | 0.8
CC1CC(C)CN(c2ncc3c(n2)CC(c2ccccc2)CC3=O)C1 (stereo not drawn) | 74* | 0.3 | 90* | 0.1
COc1ccc(C2C(C(=O)N3CCCC3)c3cc(OC)c(OC)cc3C(=O)N2C)cc1OC (stereo not drawn) | -18 | 1.2 | -8 | 1.1
COc1ccc(CNn2c(C)nc3ccccc3c2=O)cc1 | 96* | 0 | 42 | 0.6
Cc1cccc(OCc2nnc(SCc3cc(=O)n4cc(Br)ccc4n3)o2)c1 | 92* | 0.1 | 90* | 0.1
COc1ccc2nc(NC(=O)C3CCCN(S(=O)(=O)c4c(C)noc4C)C3)sc2c1 (stereo not drawn) | 2 | 1 | 15 | 0.9
Cc1nn(-c2ccc(Cl)c(Cl)c2Cl)c(=O)c2ccccc12 | 71* | 0.3 | 54* | 0.5
SMILES | CYP2C19 inh | CYP2C19 activ | CYP2C9 inhib | CYP2C9 activ
CCSc1nc(-c2ccc(OC)cc2)cc(-c2ccccc2)c1C#N | 31 | 0.7 | 66* | 0.3
Cc1ccc(C(=O)O/N=C/c2c(C(F)(F)F)nn(C)c2Sc2ccc(Cl)cc2)cc1 | 23 | 0.8 | 80* | 0.2
O=C(CCCOc1ccccc1)N1CCCCC1 | 56* | 0.4 | 3 | 1
O=c1cc(CN2CCN(c3ccccc3)CC2)c2cc(O)c(-c3ccccc3)cc2o1 | 6 | 0.9 | 24 | 0.8
COc1ccc(-c2nnc(SC(C)C(=O)Nc3cccc(Cl)c3)o2)cc1 (stereo not drawn) | 48 | 0.5 | 61* | 0.4
Cc1ccc(NC(=O)CN(C)S(=O)(=O)c2cccc3nsnc23)cc1 | 28 | 0.7 | 77* | 0.2
O=C(O)c1n[nH]c2c1CCCCC2 | 4 | 1 | 16 | 0.8
COc1ccc(NC(=S)NC(NC(=O)c2cccc3ccccc23)C(Cl)(Cl)Cl)c([N+](=O)[O-])c1 (stereo not drawn) | 19 | 0.8 | 83* | 0.2
N#Cc1nc(-c2ccco2)oc1N1CCC(Cc2ccccc2)CC1 | 82* | 0.2 | 91* | 0.1
COC(=O)C(NC(C)=O)(Nc1ccccc1)C(=O)OC | 5 | 0.9 | -3 | 1
CCOC(=O)CSC1=C(C#N)C(c2ccc(OC)cc2)C2=C(CC(C)(C)CC2=O)N1 (stereo not drawn) | 72* | 0.3 | 63* | 0.4
CCCc1nnc(NC(=O)Cn2c(=O)oc3ccccc32)s1 | 39 | 0.6 | 54* | 0.5
COC(=O)Cn1ncc2c3ccccc3n(C)c2c1=O | -4 | 1 | 7 | 0.9
Cc1cc(S(=O)(=O)NCc2ccco2)c(C)s1 | 21 | 0.8 | -11 | 1.1
CCn1c(-c2cc(Br)cc(OC)c2O)nc2cc(S(=O)(=O)N(C)C)ccc21 | 1 | 1 | 36 | 0.6
Cc1ccc(S(=O)(=O)N2CCCC2)cc1C(=O)O | -22 | 1.2 | 3 | 1
COc1cc(NS(=O)(=O)c2ccc(Br)cc2)c(OC)cc1NC(=O)c1ccco1 | 98* | 0 | 100* | 0

Bioassay records deposited in PubChem by Sanford-Burnham Center for Chemical Genomics.
